# According to PubChem BioAssay (Tox21):
# “And” between values parts separate entries of the source, which are not always exact repeats. Identical values can stand only once. Records with an inconclusive call do not appear. The source made the active and inactive calls. Calls come from the whole dose curve; as a rule, active = well fitted inhibition curve with a large enough effect in the repeat runs; inconclusive = weak or mixed curves; inactive = no such curve, though single readings can be large or run the other way.
# Target: Cytochrome P450 2C9 (Homo sapiens) (UniProt P11712)
# Sequence (P11712 whole entry, looked up): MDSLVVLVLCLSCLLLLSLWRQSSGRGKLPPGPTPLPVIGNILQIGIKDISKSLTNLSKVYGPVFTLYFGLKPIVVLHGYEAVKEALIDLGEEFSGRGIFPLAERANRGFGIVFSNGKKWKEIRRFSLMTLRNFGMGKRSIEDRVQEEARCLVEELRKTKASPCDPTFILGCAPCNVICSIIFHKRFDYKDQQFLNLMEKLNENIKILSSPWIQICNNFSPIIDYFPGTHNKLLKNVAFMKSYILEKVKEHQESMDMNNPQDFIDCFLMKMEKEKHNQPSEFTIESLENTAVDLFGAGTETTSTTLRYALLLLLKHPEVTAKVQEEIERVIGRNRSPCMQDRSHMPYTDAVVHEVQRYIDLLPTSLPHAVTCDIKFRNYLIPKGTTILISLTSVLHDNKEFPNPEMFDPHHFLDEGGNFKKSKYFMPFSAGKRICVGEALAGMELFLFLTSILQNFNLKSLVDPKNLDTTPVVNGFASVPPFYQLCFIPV
# Test: Cytochrome P450 Family 2 Subfamily C Member 9 (CYP2C9) small molecule antagonists: luciferase reporter qHTS assay (AID 1671198); note: nearly all actives have a fitted effect of over 50% in size
# Settings: P450-Glo CYP2C9 enzyme assay, luciferin luminescence; series mostly up to 115 µM; activity change, negative = inhibition: at the top concentration
# Method in brief: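 P450-Glo proluciferin substrate with CYP2C9 enzyme; 10 min RT preincubation, then NADPH regeneration 1 h at 37C; luciferin detection reagent 20 min RT, luminescence in relative luminescence units.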
# % is set by controls: 0 for no effect and ±100 for the full control effect; potency is the fitted concentration of half-maximal effect.
SMILES,"activity change, negative = inhibition",Potency
N#Cc1ccc(O)cc1,17.2% (inactive),
CS(=O)(=O)c1ccc(C(=O)C2C(=O)CCCC2=O)c([N+](=O)[O-])c1,,31.4 µM (active)
CC(C)CCCCCCCOP(=O)(Oc1ccccc1)Oc1ccccc1,,6.36 µM (active)
Nc1ccc(Cc2ccc(N)c(Cl)c2)cc1Cl,,61.2 µM (active)
CC(=[OH+])/C=C(/C)[O-].CC(=[OH+])/C=C(\C)[O-].CC(=[OH+])/C=C(\C)[O-].[Fe],2.57% (inactive),
FC(Cl)(Cl)Cl,-5.64% (inactive),
Cn1cc(C2=C(c3cn(C4CCN(Cc5ccccn5)CC4)c4ccccc34)C(=O)NC2=O)c2ccccc21,,3.09 µM (active)
CCC(C)(C)C(=O)OC1=C(c2ccc(Cl)cc2Cl)C(=O)OC12CCCCC2,,31.7 µM (active)
Nc1ccc(Cl)cc1C(=O)c1ccccc1,,39.9 µM (active)
CC(C)(C)c1ccc(CSc2cnn(C(C)(C)C)c(=O)c2Cl)cc1,,6.33 µM (active)
ClCc1ccc(Cl)cc1Cl,-11.6% (inactive),
O=C(O)COc1nc(Cl)c(Cl)cc1Cl,,51.5 µM (active)
Nc1ccccc1C(=O)Oc1ccc2ccccc2c1,,20 µM (active)
Clc1ccc(-c2ccccc2)cc1,-3.09% (inactive),
CC(C)(C)c1cc([N+](=O)[O-])cc(C(C)(C)C)c1O,,12.6 µM (active)
Clc1ccc(Oc2ccccc2)cc1,-26.3% (inactive),

SMILES,"activity change, negative = inhibition",Potency
C[C@@H](Oc1ccc(Cl)cc1Cl)C(=O)O,-23.4% (inactive),
SCc1ccco1,,35.6 µM (active)
c1ccc(Nc2ccc3ccccc3c2)cc1,,35.4 µM (active) and 31.7 µM (active)
CC(=O)/C=C/c1ccc2c(c1)OCO2,,8.01 µM (active)
CCCN(CCC)CCc1c[nH]c2ccccc12,-16.5% (inactive),
CC(C)Oc1cccc(NC(=O)c2ccccc2C(F)(F)F)c1,,13 µM (active)
OC(Cc1ccccc1Cl)(Cn1cncn1)C1(Cl)CC1 (stereo unspecified),,2 µM (active)
C[CH2][Hg][N]1C(=O)C2C(C1=O)C1(Cl)C(Cl)=C(Cl)C2(Cl)C1(Cl)Cl (stereo unspecified),,13.5 µM (active)
CCOCn1c(-c2ccc(Cl)cc2)c(C#N)c(Br)c1C(F)(F)F,,8.94 µM (active)
CCN(CC)C(=S)[S-].CCN(CC)C(=S)[S-].[Zn+2],,15.8 µM (active)
COP(=S)(OC)Oc1cc(Cl)c(Br)cc1Cl,,5.64 µM (active)
CC(=O)C(Cl)(Cl)Cl,,15.3 µM (active)
Clc1ccc(C(Cl)(Cl)Cl)c(Cl)c1,-15.1% (inactive),
Oc1ccc(C(c2ccc(O)cc2)(C(F)(F)F)C(F)(F)F)cc1,,3.16 µM (active) and 2 µM (active)
CC(C)(O)c1cnn2c(-c3ccc(F)c(-c4c(F)cccc4C#N)c3)cnc2n1,,1.26 µM (active)
